Here are results for 8 molecules from PubChem BioAssay (NCI).

Holding throughout (test): NCI-60 one-dose screen, 48 h (100 = growth as untreated, 0 = no growth, -100 = all killed)
Holding throughout (details): 10 µM unless noted

In assay [1] the test system is DU-145 prostate.
The test system of assay [2] is K-562 leukemia.
In assay [3] the test system is MALME-3M melanoma.
In assay [4] the test system is MDA-MB-231 breast.
Assay [5] relates to RXF 393 renal.
Assay [6] deals with SF-268 CNS.
The subject of assay [7] is SF-295 CNS.
In assay [8] the test system is SF-539 CNS.
Assay [9] concerns UACC-257 melanoma.
In assay [10] the test system is M14 melanoma.
For assay [11], the system named is HCT-15 colon.
In assay [12] the test system is HT29 colon.
Assay [13] concerns SNB-75 CNS.
Assay [14] has as its system U251 CNS.
In assay [15] the test system is PC-3 prostate.
Assay [16] deals with SK-MEL-5 melanoma.
The subject of assay [17] is UACC-62 melanoma.
The test system of assay [18] is LOX IMVI melanoma.
Assay [19] relates to SK-MEL-28 melanoma.
The subject of assay [20] is SNB-19 CNS.

This is part of a sample that, as a whole, favours compounds with a hit. Of some 83,000 tested, about 20% had one in any assay.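 The endpoint reported here, percent growth, reads 100 for growth as untreated, 0 for no net growth and -100 for all cells dead.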 A number with no mark means an inactive call. Active and inactive are the calls of the source. The calls were made as follows: active = growth percent below 10; inactive = the rest.

Take `Cc1ccc(S(=O)(=O)OCCCOS(=O)(=O)c2ccc(C)cc2)cc1`: the growth was 95% in [1]; 65.9% in assay [2]; 100% in [3]; 110% in assay [4]; 107% in assay [5]; 101% in assay [6]. Also, the growth in [7] is 107%; in assay [8], 122%; in assay [9], 81.1%; in [10], 98%; in assay [11] it was 106%; in assay [12] it was 102%. For the same molecule, the growth in assay [13] was 99.7%; in assay [14], 96.4%; in assay [15], 89.3%; in [16] it was 116%; in [17], 103%; in assay [18] it was 108%. The growth in assay [19] was 109%.
Take `Cc1ccc2nc(NC(=O)CSc3nc(-c4ccccc4)c(C#N)c4nnnn34)sc2c1`: the growth in assay [1] was 119%; in assay [2] it was 97.8%; in [3] it was 109%; in [4] it was 113%; in [5], 120%; in assay [6] it was 113%. In addition, the growth was 103% in [7]; 100% in assay [8]; 108% in assay [9]; 99.5% in assay [10]; 113% in assay [11]; 106% in [12]. For the same molecule, the growth was 96.6% in assay [13]; 104% in assay [14]; 99.7% in assay [15]; 102% in [16]; 94.7% in assay [17]; 111% in assay [19].
On to `O=C(Nc1ncc(Cc2ccccc2)s1)c1ccc2c(c1)OCCCO2`, for which the growth in assay [1] is 27.5%; in [2], 9.28% (active); in [3] it was 51%; in [4], 44%; in [5] it was -10% (active); in assay [6], 60.4%. In addition, the growth in assay [7] was 15.2%; in assay [8], -9.3% (active); in assay [9] it was 41.4%; in [10], 3.29% (active); in assay [11], 21.5%; in [12] it was 9.72% (active). Also, the growth in assay [13] is 34.3%; in [14] it was 35.4%; in assay [15], 27.7%; in assay [16], 8.06% (active); in [17] it was 29%; in assay [18] it was 29.9%. Also, in [19], the growth is 36.8%.
Turning to `CCNC(=O)Oc1ccc(/C(=C(/CC)Cc2ccccc2)c2ccc(OCCN3CCCC3)cc2)cc1`, the growth in assay [1] was 104%; in assay [2] it was 64.7%; in [3], 107%; in assay [4], 80.1%; in assay [5] it was 94.6%; in assay [6], 92.9%. In addition, the growth in assay [7] was 102%; in [8], 97.2%; in [9], 90.1%; in assay [10] it was 93.1%; in assay [11], 73.1%; in assay [12] it was 98.6%. The growth in assay [13] is 85.5%; in assay [14] it was 91.7%; in assay [15], 75%; in [16], 91.7%; in [17], 98.3%; in [19], 99%.
In the case of `CCN(CC)CCN1C(=O)c2c(c(C)c3c(oc4ccc(OC)cc43)c2C)C1=O`, the growth was 94.1% in assay [1]; 90.5% in assay [2]; 91.9% in [3]; 96.3% in assay [4]; 82.2% in [5]; 94.9% in [6]. In addition, the growth in assay [7] was 105%; in [8], 94.1%; in assay [9] it was 101%; in [10], 103%; in [11], 90%; in assay [12], 87.5%. Further, the growth in [13] is 116%; in [14], 87.3%; in assay [15] it was 90.7%; in assay [16], 82.7%; in assay [17], 97%; in assay [18], 93.3%. Also, the growth in assay [19] is 91.6%.
In the case of `CC(=O)/C(=C/c1ccc([N+](=O)[O-])cc1)C(=O)c1ccccc1`, the growth is 92.6% in assay [1]; 31.3% in [2]; 89.1% in assay [3]; 91.4% in assay [4]; 74.2% in [5]; 76.1% in assay [6]. In addition, the growth in [7] was 93.3%; in [8], 102%; in [9] it was 76.3%; in [10] it was 79.8%; in assay [11], 60.6%; in [12], 41.1%. Moreover, the growth was 88.5% in assay [13]; 71.3% in assay [14]; 63.4% in assay [15]; 87.5% in assay [16]; 77.2% in assay [17]; -28.5% (active) in [18]. In addition, the growth in assay [19] is 91.6%.
`O=C1C(Nc2ccccn2)=C(I)C(=O)c2ncccc21`: the growth was -93.6% (active) in assay [1]; 1.75% (active) in [2]; -99.6% (active) in assay [3]; -31.8% (active) in [4]; -60.8% (active) in [5]; -33.1% (active) in [6]. The growth was -31.6% (active) in assay [7]; -98% (active) in assay [8]; -27.9% (active) in [9]; -84.5% (active) in [10]; -60% (active) in assay [11]; -14.5% (active) in [12]. Besides, the growth was -94.3% (active) in assay [13]; -82.4% (active) in [14]; 6.61% (active) in assay [15]; -98.9% (active) in assay [16]; -68% (active) in [17]; -72.7% (active) in [18]. Moreover, in assay [19], the growth was -36.7% (active).
For the molecule `COc1ccc(/C(C)=C(/c2ccc(OCCCN(C)C)cc2)c2ccc(OC(=O)c3ccccc3)cc2)cc1`, the growth in [1] is 102%; in [2], 38.9%; in assay [3], 83.6%; in assay [4], 71.1%; in [5] it was 66.7%; in [6], 77.8%. Moreover, the growth is 89.8% in assay [7]; 89.1% in assay [8]; 89.7% in assay [9]; 66.4% in assay [10]; 63% in assay [11]; 9.02% (active) in [12]. For the same molecule, the growth in assay [13] was 105%; in [20] it was 94.8%; in [15], 73.4%; in assay [16] it was 85.7%; in assay [17] it was 88.7%; in assay [18] it was -2.62% (active). Besides, in [19], the growth is 85.2%.
